Measured values reported in PubChem BioAssay AID602250 (The Scripps Research Institute Molecular Screening Center, 2012).
About 2,200 (0.61%) of roughly 360,000 compounds were called active.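 Rule for the calls: active = inhibition above a per-plate cutoff, the plate's mean sample inhibition plus 3 SD (cut at about 24% in these data); inactive = the rest.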 The sample as a whole holds a higher share of actives than the screen did.

Experiment: calcium signal blockers in parental CHO-K1 cells – cell-based, Fluo-8 calcium fluorescence, full deck, 1536-well, counter-screen for M1 antagonist project, primary screen (AID 602250);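 note: 0% = DMSO plus EC80 ATP and 100% = DMSO alone without ATP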
Settings: ATP-induced calcium, Fluo-8 fluorescence, at 3 µM, active compounds read high

Structure (SMILES)	inhibition
CCCOCC(O)CC(CC)C(=O)NNC(=S)Nc1ccccc1 (stereo not drawn)	1.16% (inactive)
Fc1ccccc1CNC(=S)Nc1ccc(Cl)cc1	7.2% (inactive)
O=C(NCC(c1cccs1)N1CCOCC1)c1cc(Cl)ccc1[N+](=O)[O-] (stereo not drawn)	10.5% (inactive)
Cn1c(NCc2cccnc2)nc2cc(-c3ccc(F)cc3)sc2c1=O	-2.34% (inactive)
CC(=O)c1cccc(OCc2cc(C(=O)NC(C)Cc3cccnc3)no2)c1 (stereo not drawn)	-0.09% (inactive)
CCN(CC)CCn1c2c(c(SCC(=O)Nc3ccc(C(C)C)cc3)nc1=O)CCC2	-0.47% (inactive)
Cc1ccc(C(=O)N/C(=C\c2ccco2)C(=O)NC2CCS(=O)(=O)C2)cc1 (stereo not drawn)	-6.64% (inactive)
O=Cc1c(NCCc2cccc(F)c2)c2ccccc2[nH]c1=O	-10.6% (inactive)
Cc1ccc(S(=O)(=O)N2CCC(=O)N([C@H](COCc3ccccc3)Cc3ccccc3)CC2)cc1	-5.28% (inactive)
COc1ccc(NC(=O)C(NC(C)=O)C(=O)NCc2ccccc2Cl)cc1 (stereo not drawn)	1.86% (inactive)
Nc1nnc(SCC(=O)Nc2ccc3nc(SCC(=O)Nc4ccccc4)sc3c2)s1	30% (active)
COc1ccc(Cl)cc1NC(=O)CN(C)C(=O)c1cn(-c2ccccc2)nc1-c1cccs1	-12.4% (inactive)
COc1cc(/C=C(\C#N)C(=O)Nc2ccc3ccccc3c2)c([N+](=O)[O-])cc1OC	0.2% (inactive)
O=C1C(C=NCC2CCCO2)=C(O)c2ccccc21 (stereo not drawn)	-5.68% (inactive)
CNS(=O)(=O)c1ccc2c(c1)[nH]c(=S)n2C	35.9% (active)
O=C(c1ccc(N2CCCC2=O)cc1)N1CCN(c2ccc(C(F)(F)F)cc2[N+](=O)[O-])CC1	44% (active)
COc1ccccc1Cc1c(-c2ccc(Cl)cc2)nc2c3ccccc3ccn12	-20.1% (inactive)
COc1cc(-c2nnc(NC(=O)CS(=O)(=O)c3ccc(Cl)cc3)o2)cc(OC)c1OC	12.6% (inactive)
CC(C)n1cnc2c(NCc3ccccc3)cc(OCC3CCN(C)CC3)cc21	-18.6% (inactive)
Cc1ccc(Nc2nc(CSc3nnnn3-c3ccccc3)cc(=O)[nH]2)cc1	2% (inactive)
O=C(NCCCN1CCOCC1)c1cc(-c2ccc(Cl)cc2)on1	-8.77% (inactive)
CCNC(=O)c1cccc(NC(=O)C2CC(=O)N(CCc3ccccc3)C2)c1 (stereo not drawn)	-8.93% (inactive)

Structure (SMILES)	inhibition
CCOC(=O)C1=CC[C@@H](c2ccncc2)N(S(=O)(=O)c2ccc(C)cc2)C1	25.1% (active)
Cc1ccccc1N1CCN(C2CCCN(C(=O)c3cn4c(C)cccc4n3)C2)CC1 (stereo not drawn)	-0.61% (inactive)
CSc1nccc(NC(=O)c2ccc(C(C)(C)C)cc2)n1	24.6% (active)
Cc1ccc(S(=O)(=O)c2c[nH]c3ccc(Cl)cc3c2=O)cc1	0.53% (inactive)
Cc1onc(-c2c(F)cccc2Cl)c1C(=O)N(C)CC(=O)Nc1cccc(F)c1	-0.6% (inactive)
CCN1C(=O)C(C(=O)NC(C)c2ccccc2)C2CC1(C)Oc1ccccc12 (stereo not drawn)	-9.9% (inactive)
CCOc1ccc(NC(=S)N2CCC(N(C)CC3CCCO3)CC2)cc1 (stereo not drawn)	-7.23% (inactive)
Cc1cccc(NC(=O)c2ccc3nsnc3c2)c1C	-0.08% (inactive)
CCNC(=S)NNC(=O)Cc1ccccc1	32.5% (active)
Cc1nn(-c2ccccc2)c(C)c1/C=N/NC(=O)CSc1nc2ccccc2c(=O)n1-c1ccccc1	14.8% (inactive)
CCC(=O)Nc1ccccc1C(=O)N1CCN(Cc2ccccc2)CC1	19.3% (inactive)
CCCc1cc(=O)[nH]c(SCC(=O)Nc2sc3c(c2C#N)CCCC3)n1	5.46% (inactive)
O=C(C1CC1)N1N=C2CCCCC2C1(O)C(F)(F)F (stereo not drawn)	3.71% (inactive)
Cc1nc(SCC(=O)NC2CCCC2)[nH]c(=O)c1C	-8.77% (inactive)
CCCN(CC1COc2ccccc2O1)C(=S)Nc1ccc(C)cc1 (stereo not drawn)	-5.53% (inactive)
COc1cc(-c2nnc(Cn3cc(C(F)(F)F)ccc3=O)o2)cc(OC)c1OC	27.6% (active)
CC1CCCCN1S(=O)(=O)CCNC(=O)c1ccccc1 (stereo not drawn)	14.2% (inactive)
CCOC(=O)C(Cc1ccc(N)cc1)N1C(=O)c2ccccc2C1=O (stereo not drawn)	25.2% (active)
CCOc1ccc(C(=O)NCC(=O)N2CCN(c3ccc(C(F)(F)F)cn3)CC2)cc1	31.8% (active)
Cc1ccc(NC(=O)Nc2ccc3oc(C)nc3c2)cc1	-8.85% (inactive)
CC(=O)c1ccc(NC(=O)CCNS(=O)(=O)c2cc(Br)cnc2N)cc1	0.07% (inactive)
CCC(NC(=O)C1CCCC1)c1ccc(C)cc1 (stereo not drawn)	-8.16% (inactive)

Structure (SMILES)	inhibition
O=C(N/N=C/c1ccc(OC(=O)c2ccccc2Cl)cc1)c1ccc(O)cc1	24.1% (active)
COc1ccc(C(C#N)Nc2ccccc2C)cc1 (stereo not drawn)	-8.31% (inactive)
CC(=O)C1=CCC(c2ccccc2)N(S(=O)(=O)c2ccc(C)cc2)C1 (stereo not drawn)	-16.2% (inactive)
Cc1ccc(Sc2cc(N3CCOCC3)nc(-c3ccccc3)n2)cc1	-3.23% (inactive)
O=C(NCC(=O)N1CCN(c2ncc(C(F)(F)F)cc2Cl)CC1)c1ccc(Br)o1	-11.5% (inactive)
COc1ccc(-c2cc(C(=O)N(C)CC(=O)Nc3ccccc3Cl)c3ccccc3n2)cc1OC	7.04% (inactive)
CCNC(=S)NNC(=O)C1CCN(Cc2ccccc2)CC1	-12.2% (inactive)
S=C(NCC1COc2ccccc2O1)Nc1ccc(Br)cc1 (stereo not drawn)	32.9% (active)
O=C(c1ccccc1F)N(Cc1ccccc1)Cc1ccccc1	-7.64% (inactive)
CN1OC[C@@H]2CN(C(=O)C(C)(C)C)[C@H](c3ccc(-n4ccnc4)cc3)C[C@@H]21	28.2% (active)
CC(C)(C)NC(=O)Cn1nnc(-c2ccccc2Cl)n1	-23% (inactive)
CN(Cc1ccccc1F)C(=O)C(Cc1ccccc1)NC(=O)c1ccccc1 (stereo not drawn)	31.8% (active)
CCC(=O)N1c2ccc(S(=O)(=O)CCC(=O)N3CCN(c4ccccc4)CC3)cc2CC1C (stereo not drawn)	24.5% (active)
O=C1C=CN2CCCC2CC1 (stereo not drawn)	-0.95% (inactive)
O=C(CCn1nnnc1CN1CCOCC1)N1CCC(c2ccccc2Cl)C1 (stereo not drawn)	-9.8% (inactive)
COc1ccc(S(=O)(=O)N2CCCCC2)cc1NC(=O)COc1ccccc1	-8.54% (inactive)
Cn1c(SCC(=O)NC2CCCCC2)nnc1-c1ccc(N)cc1	3.52% (inactive)
COc1cc2ccc(C(C)=O)c(O)c2cc1OC	-2.14% (inactive)
O=C(N/N=C/c1ccc(OCC2COCCO2)cc1)c1ccc(Br)cc1 (stereo not drawn)	-8.18% (inactive)
CCN(CC)CC(=O)Nc1sc2c(c1C(=O)c1ccccc1C)CCC2	3.09% (inactive)
Cc1n[nH]c(=O)c2c(NC(=O)CSc3cc(Cl)ccc3Cl)oc(C)c12	-14.8% (inactive)
CC1=CC2=NC(=O)CC(C)(C(=O)N(CC(=O)NC(C)(C)C)Cc3ccccc3)N2C=C1 (stereo not drawn)	-17.9% (inactive)

Structure (SMILES)	inhibition
CN(Cc1nc(-c2cnccn2)no1)Cc1n[nH]c2c1CCCCC2	-7.73% (inactive)
O=C(c1ccc(S(=O)(=O)N2CCOCC2)cc1)N1CCN(c2ccccc2)CC1	24.7% (active)
O=C(O)/C=C/c1ccc(S(=O)(=O)N2CCCCCC2)cc1	-2.18% (inactive)
COc1ccc2c(c1)C=CC1(O2)N(CCO)c2ccccc2C1(C)C (stereo not drawn)	-4.71% (inactive)
COc1ccc(F)cc1C(=O)C1CCCN(C(=O)CCc2ccccn2)C1 (stereo not drawn)	4.6% (inactive)
O=C1c2ccccc2C(=O)N1CC1c2ccccc2CCN1S(=O)(=O)c1ccccc1 (stereo not drawn)	-4.18% (inactive)
CC(=O)c1ccccc1NC(=O)CC1(CC(=O)O)CCCCC1	-2.82% (inactive)
NC(=O)c1ncn([C@@H]2O[C@H](CN=C3NS(=O)(=O)c4ccccc43)[C@@H](O)[C@H]2O)n1	-7.18% (inactive)
CCCSc1ncccc1C(=O)O	-2.1% (inactive)
CCn1c(=O)c(=O)[nH]c2c(=O)oc3ccc(S(=O)(=O)Nc4ccc(OC)cc4)cc3c21	-7.54% (inactive)
O=C(Nc1ccc(Cl)cc1)c1csc([C@@H]2O[C@H](CO)[C@H](O)[C@H](O)[C@H]2O)n1	-8.36% (inactive)
NS(=O)(=O)c1ccc(NC(=O)COC(=O)c2c3c(nc4ccccc24)/C(=C\c2ccc4c(c2)OCO4)CCC3)cc1	26.9% (active)
CC1(C)CC(=O)C(N=Nc2c(F)cccc2F)=C(O)C1	-15.2% (inactive)
Cc1cccc(CSc2nnc(C)c(=O)n2N)c1	-7.07% (inactive)
O=C(O)CCn1c(SCc2cc(=O)n3ccccc3n2)nc2ccsc2c1=O	-10.2% (inactive)
N/C(=N\OC(=O)N1c2ccccc2Sc2ccccc21)c1ccc(Br)cc1	-4.6% (inactive)
C=CCNC(=S)N1CCN(CCN=Cc2c(C)[nH]n(-c3ccc([N+](=O)[O-])cc3)c2=O)CC1	13.7% (inactive)
CC(=O)c1cccc(NC(=S)N2CCN(S(C)(=O)=O)CC2)c1	-7.23% (inactive)
COc1cc(OC)cc(C(=O)NC(=S)N2CCN(c3ccc(C(F)(F)F)cc3[N+](=O)[O-])CC2)c1	5.86% (inactive)
CC1(C)CC(=O)C2=C(C1)N=C1SCCC(=O)N1C2c1ccc(C(F)(F)F)cc1 (stereo not drawn)	-16.7% (inactive)
O=C(CCc1nnc(Cc2ccc3c(c2)OCO3)o1)NCCc1ccccc1Cl	-0.82% (inactive)
Cc1cc2oc(=O)cc(CN(C)Cc3ccccc3)c2cc1Cl	6.2% (inactive)
